Compounds with a hit are over-represented: about 15% of the library has one in this group of screens.
Gal4-VP16 FLuc = VP16 counterscreen qHTS for inhibitors of ROR gamma transcriptional activity; AID 2546, 2010; Drosophila S2 Gal4-VP16 UAS-luciferase, luminescence, 20 h; 310,000 tested, 3.5% active; Potency, µM (titrated, usually from 53.6 µM), usual class: inhibitors;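 also: Gal4-VP16 expression switched on by copper sulfate through the metallothionein promoter; nearly all actives have a fitted effect of over 50% in size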
ELG1 repair inh = qHTS screen for small molecules that inhibit ELG1-dependent DNA repair in human embryonic kidney (HEK293T) cells expressing luciferase-tagged ELG1. AID 504467, 2011. 330,000 tested, 2.3% active. HEK293T ELG1-luciferase reporter, luminescence, 16 h; DNA damage induced by 5-fluorouridine. Potency, µM (doses to about 46.1 µM), most hits filed as inhibitors; also: nearly all actives have a fitted effect of over 55% in size
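Overnight (16 hr) co-exposure of 2,000 cells/well to 5-fluorouridine and compound at 37 °C preceded detection. Luciferase was quantified via ONE-Glo luminescence; loss of signal denotes inhibition.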
DT40 TDP1 CPT = qHTS for Inhibitors of human tyrosyl-DNA phosphodiesterase 1 (TDP1): qHTS in cells in presence of CPT | chicken DT40 Tdp1-/-;hTDP1 cells + 20 nM CPT, ATP luminescence, 48 h | Potency, µM (highest dose often 46.2 µM), hits mostly inhibitors | 420,000 tested, 12% active | AID 686979, 2013; also: nearly all actives have a fitted effect of over 55% in size
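Chicken DT40 Tdp1-/- cells stably complemented with human TDP1 were seeded at 400 cells/well in medium containing 20 nM camptothecin, exposed to pin-transferred compounds, and grown at 37 °C for at least 48 hr. Viability was read as ATP luminescence.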
DT40 TDP1 no CPT = qHTS for Inhibitors of human tyrosyl-DNA phosphodiesterase 1 (TDP1): qHTS in cells in absence of CPT; AID 686978, 2013; Potency, µM (top dose mostly 46.2 µM), actives largely listed as inhibitors; 420,000 tested, 15% active; DT40 Tdp1-/- hTDP1 cells, no CPT, ATP luminescence, 48 h; also: nearly all actives have a fitted effect of over 55% in size
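Chicken DT40 Tdp1-/- cells complemented with human TDP1, screened without camptothecin (DMSO vehicle only), 400 cells/well. Compounds pin-transferred, cells incubated at 37 °C for at least 48 hr. Growth read as ATP-dependent luminescence (CellTiter-Glo, 30 min at RT).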
ALOX12 inh = Primary qHTS assay for inhibitors of human arachidonate 12S-lipoxygenase (ALOX12): Round 2; purified 12hLO, xylenol orange hydroperoxide absorbance; Polyunsaturated fatty acid lipoxygenase ALOX12 (Homo sapiens), P18054; 580,000 tested, 1.1% active; Potency, µM (doses to about 108 µM), hits mostly inhibitors
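Purified human 12hLO (150 nM final) in 25 mM Hepes, 0.01% Triton X-100, pH 7.0 was preincubated 15 min at room temperature with compound. Then 40 uM arachidonic acid was added, 30 min. Hydroperoxide was read by Fe-XO absorbance ratio 573/405 nm.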
RORgamma inh = qHTS for inhibitors of ROR gamma transcriptional activity; Nuclear receptor ROR-gamma (Mus musculus), P51450; Drosophila S2 Gal4-RORgamma UAS-luciferase reporter, 20 h; Potency, µM (highest dose often 53.6 µM), hits mostly inhibitors; 310,000 tested, 5.4% active; AID 2551, 2010; also: nearly all actives have a fitted effect of over 60% in size
Target sequence (P51450 whole entry, looked up, the tested form may be a part): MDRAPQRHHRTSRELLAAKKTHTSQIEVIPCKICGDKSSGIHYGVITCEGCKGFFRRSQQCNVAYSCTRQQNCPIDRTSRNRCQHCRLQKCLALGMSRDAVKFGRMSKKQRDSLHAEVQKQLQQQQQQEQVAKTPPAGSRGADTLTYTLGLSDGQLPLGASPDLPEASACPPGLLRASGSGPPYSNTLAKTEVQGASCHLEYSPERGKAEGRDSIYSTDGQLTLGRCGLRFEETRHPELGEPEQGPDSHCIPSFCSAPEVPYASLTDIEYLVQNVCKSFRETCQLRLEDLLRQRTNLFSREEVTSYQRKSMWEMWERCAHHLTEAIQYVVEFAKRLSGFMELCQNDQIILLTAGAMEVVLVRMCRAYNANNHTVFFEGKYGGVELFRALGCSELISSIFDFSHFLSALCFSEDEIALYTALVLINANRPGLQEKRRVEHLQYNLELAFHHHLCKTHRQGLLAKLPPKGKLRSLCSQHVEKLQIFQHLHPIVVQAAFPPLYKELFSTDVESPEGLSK
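Luciferase reporter read in Schneider cells carrying Gal4-RORγ (mouse) and UAS-Photinus luciferase; cells given compound 1 h before 700 uM copper sulfate induction, then incubated 20 h at ambient temperature.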
A number is an active result. Calls follow the shape of the dose curve; as a rule, active = well fitted curve in the direction sought with a large enough effect; inconclusive = small, poorly fitted or top-dose-only effect, or another doubt; inactive = no such curve, though single readings can be large; an effect the other way counts as inactive or inconclusive.

Screening O=C(NCc1cccc(Cl)c1)c1ccc2c(Cl)c3c(nc2c1)CCCC3 returned DT40 TDP1 CPT inconclusive, DT40 TDP1 no CPT 15µM and ALOX12 inh inactive.
O=C(CC(c1ccccc1)c1ccccc1)N1CCN(C/C=C/c2ccccc2)CC1 was read as ALOX12 inh inactive.
COc1ccc(OC)c(CCNC(=O)C(=O)Nc2ccc3nc4n(c(=O)c3c2)CCCCC4)c1 was read as Gal4-VP16 FLuc inactive, ELG1 repair inh inconclusive, DT40 TDP1 CPT 13µM, DT40 TDP1 no CPT 14.6µM, ALOX12 inh inactive and RORgamma inh inactive.
For Cc1cc(C)nc(SCC(=O)Nc2ccccc2C(N)=O)n1 the results were ALOX12 inh 50.1µM.
For O=C(/C=C/Nc1ccc(Oc2ccccc2)cc1)c1ccc(F)cc1 the results were ALOX12 inh inactive.
N#Cc1ccc(/C=C/C(=O)N2CCCCC2c2ccc(C(F)(F)F)cc2)cc1 (stereo not given) was read as ALOX12 inh inactive.
Screening CC(C)(C)NS(=O)(=O)c1ccc(NC(=O)c2cc(-c3ccccc3)nc3ccccc23)cc1 returned Gal4-VP16 FLuc inactive, ELG1 repair inh 23.1µM, DT40 TDP1 CPT inconclusive, DT40 TDP1 no CPT inactive, ALOX12 inh inconclusive and RORgamma inh inactive.
Screening Cc1c(Cl)cccc1NC(c1ccc(F)cc1)c1nnc(-c2ccccc2)o1 (stereo not given) returned DT40 TDP1 CPT inconclusive, DT40 TDP1 no CPT 23.1µM and ALOX12 inh inactive.
Screening COc1ccc(OC)c(Nc2nc3ccc(C)cc3n3cnnc23)c1 returned Gal4-VP16 FLuc inactive, ELG1 repair inh 8.2µM, DT40 TDP1 CPT 16.4µM, DT40 TDP1 no CPT inconclusive, ALOX12 inh inconclusive and RORgamma inh inactive.
`COc1cc(CNC(=O)CN2CCCc3nc(C4CC4)ncc3C2=O)cc(OC)c1` gave ALOX12 inh inactive.
`O=C(c1ccc(Cl)cc1)N1CCCCC(Sc2nnc(-c3ccc4c(c3)OCO4)o2)C1=O` (stereo not given) gave Gal4-VP16 FLuc inconclusive, ELG1 repair inh inconclusive, DT40 TDP1 CPT inactive, DT40 TDP1 no CPT inactive, ALOX12 inh inactive and RORgamma inh 1.41µM.
O=C(OCC(=O)N(Cc1ccccc1)C1CCS(=O)(=O)C1)c1n[nH]c2ccccc12 (stereo not given) was read as ALOX12 inh inactive.
CN(C)c1nc(N)nc(N(c2ccccc2)c2ccccc2)n1 was read as Gal4-VP16 FLuc inactive, ELG1 repair inh inactive, DT40 TDP1 CPT inconclusive, DT40 TDP1 no CPT inconclusive, ALOX12 inh inactive and RORgamma inh inactive.
`COc1ccc(C2=NOC(Cn3nc(C(=O)NCc4cccs4)cc3-c3ccccc3)C2)cc1` (stereo not given) gave ELG1 repair inh inconclusive, DT40 TDP1 CPT inconclusive, DT40 TDP1 no CPT inconclusive and ALOX12 inh inactive.
FC(F)(F)c1cccc(-n2nnnc2C2(N3CCOCC3)CCCC2)c1 was read as ALOX12 inh inactive.
Screening Nc1nccc(-c2nn(-c3ccc(Cl)cc3)ccc2=O)n1 returned Gal4-VP16 FLuc inactive, ELG1 repair inh inactive, DT40 TDP1 CPT inactive, DT40 TDP1 no CPT inactive, ALOX12 inh inactive and RORgamma inh inactive.
For CCc1c(C)sc(NC(=O)c2c(F)cccc2F)c1C#N the results were ALOX12 inh inactive.
For NS(=O)(=O)c1ccc(CCNCc2ccccc2OCc2ccc(F)cc2)cc1 the results were Gal4-VP16 FLuc inactive, ELG1 repair inh 12µM, DT40 TDP1 CPT inconclusive, DT40 TDP1 no CPT 21µM, ALOX12 inh inactive and RORgamma inh inactive.
`c1cc2ccc3ccc(CN4CCOCC4)c4ccc(c1)c2c34` gave Gal4-VP16 FLuc inactive, ELG1 repair inh inactive, DT40 TDP1 CPT inconclusive, DT40 TDP1 no CPT inconclusive, ALOX12 inh inactive and RORgamma inh inactive.
Screening Cc1ccc(C(=O)N2CCN(C3CCN(CCc4ccccc4)C3=O)CC2)cc1F (stereo not given) returned ALOX12 inh inactive.
Screening CC(C)N1CCCC2(CCN(S(=O)(=O)c3cccc(F)c3)C2)C1=O (stereo not given) returned ALOX12 inh inactive.
`O=C(Oc1c(-c2ccccc2)c(=O)n2c3c(cccc13)CC2)c1ccco1` gave Gal4-VP16 FLuc inactive, ELG1 repair inh inconclusive, DT40 TDP1 CPT inactive, DT40 TDP1 no CPT inconclusive, ALOX12 inh inactive and RORgamma inh inactive.
`Cc1cccc(N2CCN(C(=O)C3CCN(S(=O)(=O)c4ccc5c(c4)oc(=O)n5C)CC3)CC2)c1C` gave DT40 TDP1 CPT 4.6µM, DT40 TDP1 no CPT 3.7µM and ALOX12 inh inactive.
For CC(=O)Nc1ccc(C23CC4CC(CC(C4)C2)C3)cc1 the results were Gal4-VP16 FLuc inactive, ELG1 repair inh inconclusive, DT40 TDP1 CPT inactive, DT40 TDP1 no CPT inconclusive, ALOX12 inh inactive and RORgamma inh inactive.
`CC1CC(C)CN(C(=O)CNC(=O)c2sc3ccccc3c2Cl)C1` (stereo not given) gave ELG1 repair inh inactive, DT40 TDP1 CPT inconclusive, DT40 TDP1 no CPT 23.1µM and ALOX12 inh inactive.
For Cc1ccc(C(=O)Nc2nc3nc(-c4ccccc4)cc(=O)n3[nH]2)cc1 the results were Gal4-VP16 FLuc inactive, ELG1 repair inh inactive, DT40 TDP1 CPT inactive, DT40 TDP1 no CPT inconclusive, ALOX12 inh inconclusive and RORgamma inh inactive.
Screening CCOc1cc(N2CCOCC2)c(OCC)cc1NC(=O)CSc1ncccc1C(=O)O returned ELG1 repair inh inactive, DT40 TDP1 CPT inconclusive, DT40 TDP1 no CPT 6.51µM and ALOX12 inh 11.2µM.
Screening O=C(CN1C(=O)NC2(CCCCCCC2)C1=O)Nc1ccc(Cl)cc1 returned ELG1 repair inh inactive, DT40 TDP1 CPT 13µM, DT40 TDP1 no CPT 15µM and ALOX12 inh inactive.
For O=C(NCC1(c2ccccc2F)CCCC1)C1CCN(C(=O)C2CC2)CC1 the results were ALOX12 inh inactive.

Screens: PubChem, National Center for Advancing Translational Sciences (NCATS)
